High-throughput results as filed in PubChem.
L3MBTL1 inh: L3MBTL1 (human) inhibition; Q9Y468; AlphaScreen L3MBTL1–H3K9me1 peptide binding; 230,000 tested, 0.66% active; Potency, µM (highest dose often 57.1 µM), inactives show at the top dose activity, negative = inhibition, usual class: inhibitors; further: nearly all actives have a fitted effect of over 60% in size
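L3MBTL1 (50 nM) pre-complexed 30 min with biotinylated H3(1-15)K9me1 peptide (75 nM), then compounds added for 30 min at room temperature; AlphaScreen streptavidin donor/nickel chelate acceptor beads (10 ug/mL final) read after 30 min dark incubation.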
BLM inh: Bloom syndrome helicase (human) inhibition | P54132 | recombinant BLM DNA unwinding, fluorescence dequenching | Potency, µM (titrated, usually from 56.1 µM), for inactives: at the top dose activity change, negative = inhibition, usual class: inhibitors | 350,000 tested, 0.2% active;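 further: plate controls were vehicle for no effect and no enzyme for full effect; nearly all actives have a fitted effect of over 35% in size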
JMJD2E inh: blocks human JMJD2E demethylase activity. B2RXH2. JMJD2E catalytic domain, FDH-coupled NADH fluorescence (FDH is formaldehyde dehydrogenase). Potency, µM (series often up to 57.1 µM), for inactives: top-dose activity change, negative = inhibition, hits mostly inhibitors. 230,000 tested, 1.6% active. AID 2147; active means well fitted inhibition curve with a large enough effect, not every such curve was filed as active; inconclusive means small, poorly fitted or top-dose-only effect, or another doubt; inactive means no such curve, though single readings can be large or run the other way;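 further: 0% = wells with enzyme and -100% = buffer wells without enzyme; nearly all actives have a fitted effect of over 50% in size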
GCN5L2 inh: inhibitors of human GCN5L2 histone acetyltransferase | GCN5L2 HAT assay, ThioGlo1 CoA-SH fluorescence | 390,000 tested, 0.21% active | AID 504327 | Potency, µM (titrated, usually from 58.9 µM), for inactives: at the highest dose activity change, negative = inhibition, usual class: inhibitors
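Preincubate 20nM GCN5L2 with compound 15 min, RT → add 50uM ThioGlo1 + 75uM H3(1-25) + 70uM acetyl-CoA → read fluorescence 0 and 20 min. Primary qHTS; fluorescent artifacts likely.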
RECQ1 inh: blocks DNA unwinding by human RECQ1; P46063; RECQ1 DNA unwinding, red fluorescence kinetic read; Potency, µM (top dose mostly 57.3 µM), inactives show top-dose activity, negative = inhibition, most hits filed as inhibitors; 240,000 tested, 0.54% active;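 further: plate controls were vehicle for no effect and no enzyme for full effect; nearly all actives have a fitted effect of over 30% in size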
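RECQ1T1 50 nM; forked duplex (20 bp + 30-nt ss tails) 200 nM, ATP 2 mM final; pH 8.0, 2 mM MgCl2, 2.5 ug/ml poly(dI-dC); 15 min compound preincubation; discontinuous kinetic read over 2 h at RT.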
APEX1 inh: APE1 (human) endonuclease inhibition | recombinant APE1, TAMRA/BHQ-2 abasic DNA cleavage fluorescence | Potency, µM (series often up to 65.8 µM), for the others: at the top dose activity change, negative = inhibition, hits mostly inhibitors | 350,000 tested, 0.35% active;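 further: plate controls were vehicle for no effect and reference inhibitor for full effect; nearly all actives have a fitted effect of over 55% in size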
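Incision of a quenched TAMRA/BHQ-2 THF abasic-site duplex (50 nM) by 0.75 nM APE1, after 15 min compound preincubation, measured as fluorescence increase over three 60 s reads. Values normalized to buffer, DMSO and NSC13755 control wells.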
* marks the source's active call; other numbers are inactive results; i = inactive; ? = inconclusive; . = no result shown; ! = not confirmed by another sample; [ ] = another dose, or the depositor's remark. Shown is part of a subset that was picked to be rich in hits. Unless noted, the call rests on the fitted dose curve; in most records, active means well fitted curve in the direction sought with a large enough effect; inconclusive means small, poorly fitted or top-dose-only effect, or another doubt; inactive means no such curve, though single readings can be large; an effect the other way counts as inactive or inconclusive. Unless noted, on the % scale 0 is the no-effect control and ±100 the full control effect; potency means the concentration at half of the fitted maximal effect.

SMILES	L3MBTL1 inh	BLM inh	JMJD2E inh	GCN5L2 inh	RECQ1 inh	APEX1 inh
O=C1c2cccc(O)c2C(=O)c2c(O)cccc21	-28%	-11%	-7%	?	-1%	2%
COc1cc(CN2CCC(n3nccc3NC(=O)c3ccc4c(c3)OCO4)CC2)ccc1O	.	-2%	.	-3%	.	10%
CCCCC[C@H](O)/C=C/C1=C(CCCCCCC(=O)O)C(=O)CC1	?	29%	-8%	-4%	10µM*!	-9%
O=C(c1cc2c(s1)CCCC2)N1CCN(Cc2ccc3c(c2)OCO3)CC1	-3%	-6%	-9%	-8%	-6%	6%
O=C(N/N=C/c1ccc(O)c2ncccc12)c1cccc(Br)c1	7.9µM*	-9%	-22%	0%	0%	-11%
CCCCCCC#CC1C=CC(OC(=O)OCC)C(COC(=O)OCC)O1 (centres undefined)	.	-3%[12.4 µM]	.	.	-4%[11.5 µM]	-8%[12.4 µM]
Cc1cc(Cl)ccc1N=c1ssnc1Cl	.	0%	11µM*	28µM*	i	13%
COc1cccc2c1C(=O)c1c(O)c3c(c(O)c1C2=O)C[C@](O)(C(C)=O)C[C@H]3O[C@@H]1C[C@@H](N)[C@@H](O)[C@@H](C)O1	-9%	.	.	-2%	.	21µM*
COc1ccc(C(NC(=O)C(C)C)c2ccc3cccnc3c2O)cc1 (centres undefined)	.	-6%	28µM*	-1%	-7%	0%
Cc1onc(-c2ccccc2)c1C(=O)NC(=S)NNC(=O)c1cc(-c2ccc(F)cc2)n[nH]1	.	-6%	13µM*	-15%	-5%	-9%
Cc1ccc(S(=O)(=O)N(C)Cc2nc(-c3ccccc3)oc2C)cc1	.	-6%	.	-16%	.	.
COC(=O)c1cccc(-n2c(CCC(=O)O)ccc2-c2cccs2)c1	-13%	-4%	25µM*	?	i	-2%
COc1cccc(NC(=O)Cn2c(=O)n(CC(=O)NCCc3ccccc3)c(=O)c3sccc32)c1	.	-3%	.	-4%	.	.
CC1(C)CC(=O)C(C=Nc2ccc(O)c(N=CC3=C(O)CC(C)(C)CC3=O)c2)=C(O)C1	8%	-1%	3.2µM*	-3%	i	-3%
CCOC(=O)c1ccc(-n2c(O)c(/C=N/NC(=O)C3COc4ccccc4O3)c3ccccc3c2=O)cc1 (centres undefined)	-4%	-2%	25µM*	-17%	-5%	-4%
COc1ccc(NC(=O)CN2C(=O)S/C(=C/c3cccn3-c3ccc(C(=O)O)cc3)C2=O)cc1	.	?	.	?	.	1.7µM*
CN(C)c1ccnc(C(=O)O)c1	.	-14%	2.8µM*	-4%	-18%	13%
COc1cc(NC(=O)c2cnc(N)s2)cc(C(=O)Nc2cccc(C(F)(F)F)c2)c1	.	-13%	20µM*	-27%	i	-5%
O=C(CSc1nc2ccc(Nc3nc(N4CCCC4)nc(N4CCCC4)n3)cc2s1)NCc1ccco1	.	-6%	20µM*	-17%	i	8%
CCCCNC(=O)NS(=O)(=O)c1ccc(CO)cc1	.	3%	.	4%	-8%	-1%
CN1c2ccccc2C(C)(C)C12C=Nc1c(ccc3ccccc13)O2 (centres undefined)	?	-10%	25µM*	?	i	-7%
CC1OC(OCC2OC(Oc3c(-c4ccc(O)c(O)c4)oc4cc(O)cc(O)c4c3=O)C(O)C(O)C2O)C(O)C(O)C1O (centres undefined)	.	0%	11µM*	.	i	?
CN(CCOc1ccc(C[C@H](Nc2ccccc2C(=O)c2ccccc2)C(=O)O)cc1)c1ccccn1	.	-3%	-12%	32µM*	-8%	14%
Cc1ccc(S(=O)(=O)Nc2c(C(=O)O)[nH]c3ccccc23)c(C)c1	.	-1%	.	-1%	.	10%
O=c1cc(-c2ccccc2O)oc2cc(O)ccc12	.	-12%	-2%	-15%	-12%	14%
SMILES	L3MBTL1 inh	BLM inh	JMJD2E inh	GCN5L2 inh	RECQ1 inh	APEX1 inh
O=C(O)c1cccc(COc2ccc3c(c2)CCC3)c1	22µM*	1%	11%	-5%	1%	?
NC(=O)c1ccnc2c(O)cccc12	14µM*	.	.	1%	.	18%
CCCCN(C(=O)c1cccc(N2C(=O)c3ccccc3C2=O)c1)c1c(N)n(CC(C)C)c(=O)[nH]c1=O	4%	.	.	1%	.	-12%
NS(=O)(=O)c1cc(C(=O)O)cc(N2CCCC2)c1Oc1ccccc1	-3%	3%[21.4 µM]	?	?	i	14%
COc1ccccc1C(=O)NC(=S)/C=C1/N(C)c2ccccc2C1(C)C	13µM*	-9%	0%	-6%	-9%	8%
Cn1c(=O)c2nc3ccc(NC(=O)C(F)(F)F)cc3nc2n(C)c1=O	.	-2%	.	0%	.	.
COc1cc2cc(Oc3ccc4ccc(=O)oc4c3)c(=O)oc2cc1O[C@@H]1O[C@H](CO)[C@@H](O)[C@H](O)[C@H]1O	32µM*	.	.	-25%	.	-39%
CN(C)c1ncc2nc(-c3ccccc3)c(=O)n(C3CC3)c2n1	.	-3%	.	22µM*	-1%	1%
O=C(N/N=C/c1ccncc1)c1cccc(S(=O)(=O)Nc2ccc(Cl)cc2)c1	.	?	3.5µM*	-12%	i	15%
CCCCOc1cc(C(=O)NCCN(CC)CC)c2ccccc2n1	1%	4%	32µM*	-3%	-16%	-7%
COc1ccc2c(=O)cc(-c3ccc(O)cc3)oc2c1	.	0%	?	.	-7%	?
CC1=C(/C=C/C(C)=C/C=C/C(C)=C/C(=O)O)C(C)(C)CCC1	3%	-5%	-2%	32µM*!	?	-9%
O=C(N/N=C/c1cn(-c2cccs2)nc1-c1ccccc1)c1ccccc1O	6%	20µM*	5%	-29%	-2%	2%
COc1ccc(-n2c(Cc3cccn3C)nnc2SCC(=O)N2CCCc3ccccc32)cc1	-2%	-6%	1%	19%	16µM*	10%
CC1=CC(=O)c2c(O)ccc(O)c2C1=O	0.79µM*	18µM*	?	13µM*	3.5µM*	2µM*
COC(=O)C/C=C\[C@@H](C)[C@@H](/C=N\O[C@@H](C)c1cn([C@H]2COC[C@H]2O)nn1)OC	.	1%[12.4 µM]	.	.	-4%[11.5 µM]	-7%[12.4 µM]
CCCCN(C(=O)CN1CC(C)OC(C)C1)c1c(N)n(CC(C)C)c(=O)[nH]c1=O (centres undefined)	3%	3%	9%	-2%	-5%	18%
Cc1cccc(/C=N\NC(=O)c2ccc(Cl)cc2)c1O	-13%	-4%	16µM*	-9%	-2%	-6%
Cc1cc2cc(CNC(=O)c3ccc(S(=O)(=O)N4CCCCC4)cc3)ccc2n1C	.	-1%	?	-21%	4%	-2%
CCC1=NN(C(=O)c2ccc(C)cc2)C(O)(c2ccc(Br)cc2)C1 (centres undefined)	-13%	-3%	-12%	2%	-2%	1%
Cc1cccc(N2C(=O)CC(c3ccc(F)cc3)C3=C2COC3=O)c1 (centres undefined)	-3%	2%	3%	-4%	0%	-3%
CCN(CC)S(=O)(=O)c1cccc(N=NC2=C(O)CCCC2=O)c1	-2%	-5%	-11%	-9%	?	-2%
